Inconclusive results are not listed. Active and inactive are the calls of the source. Calls follow the shape of the dose curve; as a rule, active = well fitted activation curve with a large enough effect; inconclusive = small, poorly fitted or top-dose-only effect; inactive = no such curve, though single readings can be large or run the other way.
target: Lysosomal acid glucosylceramidase (Homo sapiens) (UniProt P04062); experiment: qHTS Assay for Inhibitors and Activators of N370S glucocerebrosidase as a Potential Chaperone Treatment of Gaucher Disease: Confirmation for Probe SAR; conditions: N370S GC spleen homogenate, 4MU-glucoside fluorescence; series mostly up to 57.5 µM; activity change, positive = activation: at the top concentration
From the text: NIH Chemical Genomics Center [NCGC] NIH Molecular Libraries Probe Production Centers Network [MLPCN] MLPCN Grant: MH086442-01 Assay Submitter (PI): Wei Zheng Glucocerebrosidase (GC) catalyzes the hydrolysis of beta-glucocerebroside to glucose and ceramide in lysosomes. Mutations in the glucocerebrosidase gene result in Gaucher disease, an autosomal recessive lysosomal storage disorder. Many of the mutations encountered in patients with Gaucher disease are missense alterations that may cause misfolding, decreased stability and/or mistrafficking of this lysosomal protein. […] These inhibitors include iminosugar analogs and three non-iminosugar inhibitors identified from a previous HTS of 62,000 compounds with the wild type recombinant enzyme. However, the enhancement of enzyme activity by the chaperone action of an enzyme inhibitor must be balanced against the direct inhibition of the enzyme. An enzyme activator could also function as a chaperone by binding to the enzyme and helping to correct its misfolding and mistrafficking. While activators for GC have not yet been identified, they may have better therapeutic potential than inhibitors. Therefore the discovery and development of chemical activators may provide a new strategy for the chaperone therapy. We have optimized a new assay using N370S mutant GC derived from the spleen of a Gaucher patient. […] In addition, the MLPCN compound library has expanded, which increases the chance of finding new and better probes.
NCGC Assay Protocol Summary: This is a fluorogenic enzyme assay with 4-methylumbelliferyl-beta-D-glucopyranoside as the substrate and N370S glucocerebrosidase from human spleen homogenate as the enzyme preparation. Upon the hydrolysis of this fluorogenic substrate, the resulting product, […] which can be detected by a standard fluorescence plate reader. Data were normalized to the controls for basal activity (without enzyme) and 100% activity (with enzyme). The AC50 values were determined from concentration-response data modeled with the standard Hill equation. Assay buffer: 50 mM citric acid (titrated with potassium phosphate to pH 5.0), 100 mM potassium chloride, 10 mM sodium chloride, 1 mM magnesium chloride, 0.01% Tween-20. 1536-well assay protocol: (1) Add 2 ul/well of spleen homogenate (27 ug final) (2) Add 23 nL compounds in DMSO solution. The final titration was 0.5 nM to 58 uM. (3) Add 2 ul of substrate (1 mM final) (4) Incubate at 37C for 40 min. (5) Add 2 ul stop solution (1M NaOH and 1M Glycine mixture, pH 10) (6) Detect the assay plate in a ViewLux plate reader (PerkinElmer) with Ex=365 nm and Em=440nm. Keywords: Glucocerebrosidase, beta-glucosidase, Gaucher Disease, pharmacological chaperone, chaperone therapy, high throughput screening, glucocerebrosidase inhibitor, MLSMR, MLSCN, NIH Roadmap, qHTS and NCGC

Sequence of Lysosomal acid glucosylceramidase (Homo sapiens) (P04062 whole entry N409S): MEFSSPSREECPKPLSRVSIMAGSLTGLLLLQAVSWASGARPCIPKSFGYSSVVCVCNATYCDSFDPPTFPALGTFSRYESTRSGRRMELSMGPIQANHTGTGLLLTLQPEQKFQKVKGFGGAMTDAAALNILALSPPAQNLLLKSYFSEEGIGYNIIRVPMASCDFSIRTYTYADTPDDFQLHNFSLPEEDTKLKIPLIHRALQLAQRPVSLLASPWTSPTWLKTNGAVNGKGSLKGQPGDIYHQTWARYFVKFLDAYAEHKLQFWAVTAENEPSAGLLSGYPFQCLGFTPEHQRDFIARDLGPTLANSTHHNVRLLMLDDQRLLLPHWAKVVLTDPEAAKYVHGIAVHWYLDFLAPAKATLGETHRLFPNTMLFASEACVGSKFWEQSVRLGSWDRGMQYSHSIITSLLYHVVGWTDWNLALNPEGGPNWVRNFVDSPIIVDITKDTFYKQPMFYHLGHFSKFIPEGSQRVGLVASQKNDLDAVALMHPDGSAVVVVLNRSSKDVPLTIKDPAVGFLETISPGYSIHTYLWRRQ

**Q.** `Cc1cccc(NC(=O)c2cnn3c(C)cc(C)nc23)c1` was tested. Which Potency did it give?
**A.** The Potency was 3.66 µM (active).

**Q.** How did the “activity change, positive = activation” value turn out when `COc1ccc(NC(=O)c2cnn3c(-c4ccccc4)cc(C)nc23)cc1` was run?
**A.** The value was 18.3% (inactive).

**Q.** Which Potency does the source give for `O=C(Nc1ccccc1Sc1ccccc1)c1cnn2c1NC(=C1CC1)C=C2C(F)F` here?
**A.** Its Potency is 4.61 µM (active).

**Q.** With `Cc1cc(-c2ccccc2)nc2c(C(=O)Nc3ccc(Cl)c(Cl)c3)cnn12` as the molecule, how does the Potency read?
**A.** Its Potency is 6.51 µM (active).

**Q.** With `Cc1cc(C)n2ncc(C(=O)NC(C)C)c2n1` as the molecule, how does the “activity change, positive = activation” value read?
**A.** The value was 28.6% (inactive).

**Q.** For `Cc1cc(C)n2ncc(C(=O)Nc3ccc(Cl)c(Cl)c3)c2n1`, which Potency is on record?
**A.** Its Potency is 3.66 µM (active).

**Q.** `Cc1cc(C)n2ncc(C(=O)Nc3cccc(C(F)(F)F)c3)c2n1` was tested. Which Potency did it give?
**A.** Its Potency is 6.51 µM (active).
